Screening data deposited in PubChem BioAssay by Broad Institute.
This is one part of a sample in which hits are shown more often than they occur.
CD40 NFkB inh: CD40 pathway inhibition in BL2 cells; inhibition, % at 10 µM; 83,000 tested, 0.94% active; AID 1053188; BL2 NF-kB luciferase reporter, CD40L-induced, 4 h;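 active = mean inhibition of at least 50% with a set share of replicates also reaching that level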;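 also: 0% = neutral control wells and 100% = IKK inhibitor VII at 50 µM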
* = called active by the depositor; [ ] = remark or other dose.

For CC(=O)N(C)C[C@@H]1Oc2ccc(N)cc2CC(=O)N(C)C[C@@H]1C the results were CD40 NFkB inh 3.
For N#C[C@H]1[C@@H](c2ccc(C#Cc3ccccc3F)cc2)[C@@H](CO)N1C(=O)C1CCCCC1 the results were CD40 NFkB inh 29.
`Cc1nc(N2[C@H](CO)[C@H](c3ccccc3)[C@H]2CNCC2CCCC2)sc1C` gave CD40 NFkB inh 19.
Screening O=S(=O)(c1ccccc1)N1CC[C@@H]2[C@H](CO)Nc3ccc(C#CC4CCCCC4)cc3[C@@H]21 returned CD40 NFkB inh 9[25 µM].
`N#C[C@H]1[C@@H](c2ccccc2-c2ccc(F)cc2)[C@@H](CO)N1c1ncc(-c2ccccc2)s1` gave CD40 NFkB inh 5[25 µM].
For CCS(=O)(=O)N1CC(=O)N2[C@H](CO)[C@@H](c3ccc(-c4ccccc4F)cc3)[C@H]2C1 the results were CD40 NFkB inh 23.
Screening CCC1=C(CC2NCCc3ccccc32)CC2c3cc(OC)c(OC)cc3CCN2C1 (configuration not stated) returned CD40 NFkB inh 55*.
`O=C(Nc1ccc(N2CCOCC2)cc1)c1cn2ccccc2n1` gave CD40 NFkB inh 57*.
Screening CN([NH2+][O-])c1cc(O)ccc1O returned CD40 NFkB inh -25[25 µM].
CCCCCCCC/C=C/CCCCCCCC(=O)NC(CO)Cc1ccc(O)cc1 (configuration not stated) was read as CD40 NFkB inh 8[25 µM].
`C[C@H]1CCCCO[C@H](CN(C)Cc2ccc(C(F)(F)F)cc2)[C@@H](C)CN([C@@H](C)CO)C(=O)c2cc(NC(=O)Nc3cccc4ccccc34)ccc2O1` gave CD40 NFkB inh 53*[25 µM].
For Cc1ccc(CNC(=O)CCS(=O)(=O)c2ccc(C)cc2)cc1 the results were CD40 NFkB inh 2.
`CCCNC(=O)[C@H]1[C@H](CO)[C@H]2Cn3c(cccc3=O)[C@H]2N1C(=O)C1CCCC1` gave CD40 NFkB inh -1[25 µM].
`c1ccc(CCc2ccccc2-c2nc(-c3ccccn3)no2)cc1` gave CD40 NFkB inh 11.
For O=C(Nc1cc(=O)[nH]c2nc(-c3ccc(Cl)cc3)nn12)c1ccccc1 the results were CD40 NFkB inh 12.
For OC(CCCN1CCC(O)(c2ccc(Cl)cc2)CC1)c1ccc(F)cc1 (configuration not stated) the results were CD40 NFkB inh 18.
Screening N#C[C@H]1[C@H](c2ccc(C#CC3CCCCC3)cc2)[C@H](CO)N1C(=O)Nc1ccc(F)cc1 returned CD40 NFkB inh 51*[25 µM].
For CC1CCCC=CC2CC(OC(=O)CN(C)C)CC2C(O)C=CC(=O)O1 (configuration not stated) the results were CD40 NFkB inh 83*.
Screening Nc1ncnc(Nc2ccccn2)c1[N+](=O)[O-] returned CD40 NFkB inh 8.
Screening CC(C)[C@@H]1COCc2cn(nn2)CCC[C@@H](C)C(=O)N1 returned CD40 NFkB inh -19[25 µM].
`CCC(=O)N1CC2(C1)[C@H](c1ccccc1)[C@H](CO)N2CC1CC1` gave CD40 NFkB inh -2[25 µM].
COc1ccc(C#Cc2ccc3c(c2)[C@H]2[C@H](CCN2Cc2ccncc2)[C@@H](CO)N3)cc1 was read as CD40 NFkB inh -35[25 µM].
`Cc1ccccc1S(=O)(=O)N1[C@@H](C#N)[C@@H](c2ccc(C#CC3CCCCC3)cc2)[C@@H]1CO` gave CD40 NFkB inh -10.
For C[C@H]1CN([C@@H](C)CO)C(=O)c2c(c3ccccc3n2C)-c2ccccc2CO[C@H]1CN(C)C(=O)c1cc(Cl)cc(Cl)c1 the results were CD40 NFkB inh 44[25 µM].
Screening NCc1c(O)ccc2ccccc12 returned CD40 NFkB inh -3.
`Cc1cc(N2CCN(C)CC2)ccc1NC(=O)c1ccc(-c2ccc(Cl)cc2)o1` gave CD40 NFkB inh 64*.
Screening N#C[C@H]1[C@@H](c2ccc(C#Cc3ccc(F)cc3)cc2)[C@H](CO)N1C(=O)Nc1ccc(F)cc1 returned CD40 NFkB inh -12.
`CC(C)NC(=O)N(C)C[C@@H]1Oc2ccc(N(C)C)cc2CC(=O)N(C)C[C@H]1C` gave CD40 NFkB inh 0.
Screening N#CCSc1nc2ccccc2o1 returned CD40 NFkB inh 11.
For CCCN1[C@H](CO)[C@H](c2ccc(C3=CCCC3)cc2)[C@H]1CN(C(C)=O)C1CCCC1 the results were CD40 NFkB inh -2[25 µM].
Screening C[C@H](C(=O)N(C)C[C@@H]1OCc2ccccc2-c2ccccc2C(=O)N([C@@H](C)CO)C[C@H]1C)c1ccccc1 returned CD40 NFkB inh -3.
`COc1ccc2c3c(n(C)c2c1)[C@@H](CO)N(C(=O)Cc1ccccn1)CC31CN(CC2CCCC2)C1` gave CD40 NFkB inh 7.
Screening O=C(/C=C\Nc1ccccc1Br)c1ccc2c(c1)OCO2 returned CD40 NFkB inh 57*.
For CCc1cnc(N2[C@H](C#N)[C@H](c3ccc(C#CCC4CCCC4)cc3)[C@H]2CO)s1 the results were CD40 NFkB inh 5[25 µM].
Screening CC(=NNC(=S)N1CC2CCC(CC2)C1)c1cnccn1 returned CD40 NFkB inh 26.
`COc1ccc2c3c(n(C)c2c1)[C@H](CO)N(C(=O)CN1CCOCC1)CC31CCN(C(=O)Nc2cccc(F)c2)CC1` gave CD40 NFkB inh 7[25 µM].
